Results published in PubChem BioAssay (NCI).
This is part of a sample that, as a whole, favours compounds with a hit. Of some 83,000 tested, about 20% had one in any assay.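 Testing used 96-well plates and a 48-hour single-concentration exposure. Example: -40 means 40% of the starting cells died.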 Calls of active or inactive are those of the source. How the source made its calls: active means growth percent below 10; inactive means the rest.

These molecules were tested on SK-MEL-5 melanoma (assay: NCI-60 one-dose screen, 48 h (100 = growth as untreated, 0 = no growth, -100 = all killed)). Details: 10 µM unless noted.

| Structure (SMILES) | growth |
| --- | --- |
| CCCNC(=O)Oc1ccc(/C(=C(/C)Cc2ccc(OC)cc2)c2ccc(OCCCN(C)C)cc2)cc1 | 86.9% (inactive) |
| C/C(=N\NC(=O)c1ccccc1O)c1cccc(/C(C)=N/NC(=O)c2ccccc2O)n1 | 38% (inactive) |
| COCCn1c(-c2csc(-c3cn(C)c4ccc(OC)cc34)n2)cc2cccnc21 | 65.2% (inactive) |
| Cn1c(=O)c2[nH]c(N/N=C/c3ccccc3Br)nc2n(C)c1=O | 103% (inactive) |
| O=C(Nc1nn(-c2ccc(Cl)cc2Cl)nc1-c1ccccc1)c1ccccc1 | 110% (inactive) |
| C=C1C(=O)O[C@H]2[C@H]1CC/C(COC(=O)NCc1ccc(Cn3c(=O)sn(CCI)c3=O)cc1)=C\CC[C@@]1(C)O[C@@H]21 | 98.8% (inactive) |
| Brc1c2c(c(Br)c3ccccc13)CCCC2 | 98.3% (inactive) |
| CS(=O)(=O)c1cccc(-c2c(-c3cccc(OS(N)(=O)=O)c3)nc3sccn23)c1 | 96.6% (inactive) |
| Oc1ccc(CCn2c(O)c(/C=C3\CN=c4ccccc4=N3)sc2=S)cc1 | 88.3% (inactive) |
| O=C(O)[C@@H]1c2ccccc2-c2ccccc2[C@H]1C(=O)O | 110% (inactive) |
| Cn1cc(-c2csc(-c3ccc(Cl)cc3)n2)c2cccnc21 | -86.9% [100 µM] (active) |
| NC(=O)c1c(NC(=O)c2ccccc2)sc2c1CCC(=O)C2 | -57.6% (active) |
| Cc1cc(Cl)ccc1Nc1nc(C(F)(F)F)ccc1C(=O)N/N=C/c1ccc([N+](=O)[O-])cc1 | 84.7% (inactive) |
| N#Cc1c(NC(=O)c2ccccc2)sc2c1CCC(=O)C2 | -75.8% (active) |
